According to PubChem BioAssay AID1159580 (chemical genetic matrix, 2015):
Among all 5,500 compounds or so, about 2,000 (36%) were called active. About 18% were inconclusive and are not listed. Rule as the data show it: active = normalized growth mostly below about 0.91 (no sharp cut-off); inconclusive = no clear call, values can overlap the other calls; inactive = mostly above about 0.92. The list shows a part of the results.

Test: chemical genetic growth profiling, strain panel (AID 1159580);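 also: tested at 20 µM; growth read once vehicle control cultures reached saturation at 30 °C; 1 = growth at the plate median or of vehicle wells; lower values mean less growth of the strain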
Settings: growth OD

Measured: normalized growth

Oc1cc(O)c2c(c1)O[C@H](c1cc(O)c(O)c(O)c1)[C@H](O)C2
inactive: S. cerevisiae deletion strains, locus YJR043C, strain POL32, hits give low values 1.05 | S. cerevisiae deletion strains, locus YJR066W, strain TOR1, hits give low values 0.918 | S. cerevisiae deletion strains, locus YKL009W, strain mrt4, hits give low values 0.976 | S. cerevisiae deletion strains, locus YKL068W, hits give low values 1 | S. cerevisiae deletion strains, locus YKL085W, strain MDH1 (second series), hits give low values 1 | S. cerevisiae deletion strains, locus YKL085W, strain MDH1, hits give low values 1 | S. cerevisiae deletion strains, locus YKL160W, strain elf1, hits give low values 1.01 | S. cerevisiae deletion strains, locus YKR001C, strain vps1, hits give low values 0.973 | S. cerevisiae deletion strains, locus YKR026C, strain gcn3, hits give low values 1.02 | S. cerevisiae deletion strains, locus YKR091W, strain srl3, hits give low values 1.02 | S. cerevisiae deletion strains, locus YLL001W, strain dnm1, hits give low values 1.03 | S. cerevisiae deletion strains, locus YLL026W, hits give low values 1.02 | S. cerevisiae deletion strains, locus YLL041C, strain sdh2, hits give low values 1.02 | S. cerevisiae deletion strains, locus YLR027C, strain aat2, hits give low values 1 | S. cerevisiae deletion strains, locus YLR039C, strain RIC1, hits give low values 1.05 | S. cerevisiae deletion strains, locus YLR058C, strain SHM2, hits give low values 0.98 | S. cerevisiae deletion strains, locus YLR102C, strain apc9, hits give low values 0.976 | S. cerevisiae deletion strains, locus YLR113W, strain HOG1, hits give low values 0.977 | S. cerevisiae deletion strains, locus YLR221C, strain rsa3, hits give low values 1.01 | S. cerevisiae deletion strains, locus YLR258W, strain gsy2, hits give low values 1.01 | S. cerevisiae deletion strains, locus YLR262C, strain YPT6 (second series), hits give low values 1.03 | S. cerevisiae deletion strains, locus YLR262C, strain YPT6, hits give low values 1.06 | S. cerevisiae deletion strains, locus YLR268W, strain sec22, hits give low values 0.98 | S. cerevisiae deletion strains, locus YLR320W, strain mms22, hits give low values 1.04 | S. cerevisiae deletion strains, locus YLR330W, strain CHS5, hits give low values 1.01 | S. cerevisiae deletion strains, locus YLR342W, strain FKS1 (second series), hits give low values 0.996 | S. cerevisiae deletion strains, locus YLR342W, strain FKS1, hits give low values 1.01 | S. cerevisiae deletion strains, locus YLR357W, strain rsc2, hits give low values 0.986 | S. cerevisiae deletion strains, locus YLR370C, strain arc18, hits give low values 1.01 | S. cerevisiae deletion strains, locus YLR371W, strain rom2, hits give low values 0.981 | S. cerevisiae deletion strains, locus YLR384C, strain iki3, hits give low values 1.03 | S. cerevisiae deletion strains, locus YLR418C, strain cdc73, hits give low values 1.01 | S. cerevisiae deletion strains, locus YML016C, strain PPZ1, hits give low values 0.981 | S. cerevisiae deletion strains, locus YML032C, strain rad52, hits give low values 1.03 | S. cerevisiae deletion strains, locus YML120C, strain ndi1, hits give low values 1.04 | S. cerevisiae deletion strains, locus YML124C, strain tub3, hits give low values 0.999 | S. cerevisiae deletion strains, locus YMR058W, strain fet3, hits give low values 0.945 | S. cerevisiae deletion strains, locus YMR078C, strain ctf18, hits give low values 1 | S. cerevisiae deletion strains, locus YMR125W, strain sto1, hits give low values 1.02 | S. cerevisiae deletion strains, locus YMR129W, hits give low values 1.02 | S. cerevisiae deletion strains, locus YMR205C, strain PFK2, hits give low values 1.06 | S. cerevisiae deletion strains, locus YMR223W, strain ubp8, hits give low values 0.991 | S. cerevisiae deletion strains, locus YMR231W, strain pep5, hits give low values 0.987 | S. cerevisiae deletion strains, locus YMR307W, strain GAS1, hits give low values 1.07 | S. cerevisiae deletion strains, locus YNL067W, strain RPL9B, hits give low values 0.984 | S. cerevisiae deletion strains, locus YNL071W, strain lat1, hits give low values 1.03 | S. cerevisiae deletion strains, locus YNL153C, strain GIM3, hits give low values 0.957 | S. cerevisiae deletion strains, locus YNL183C, strain NPR1, hits give low values 0.951 | S. cerevisiae deletion strains, locus YNL209W, strain ssb2, hits give low values 1 | S. cerevisiae deletion strains, locus YNL233W, strain BNI4, hits give low values 0.987 | S. cerevisiae deletion strains, locus YNL248C, strain rpa49, hits give low values 1.03 | S. cerevisiae deletion strains, locus YNL250W, strain rad50, hits give low values 0.986 | S. cerevisiae deletion strains, locus YNL271C, strain bni1, hits give low values 0.988 | S. cerevisiae deletion strains, locus YNL298W, strain CLA4, hits give low values 0.969 | S. cerevisiae deletion strains, locus YNL307C, strain MCK1, hits give low values 0.981 | S. cerevisiae deletion strains, locus YNL322C, strain KRE1 (second series), hits give low values 1.02 | S. cerevisiae deletion strains, locus YNR049C, strain mso1, hits give low values 1.02 | S. cerevisiae deletion strains, locus YNR052C, strain pop2, hits give low values 0.994 | S. cerevisiae deletion strains, locus YOL012C, strain htz1 1.18 | S. cerevisiae deletion strains, locus YOL147C, strain pex11, hits give low values 0.988 | S. cerevisiae deletion strains, locus YOR001W, strain rrp6, hits give low values 1.03 | S. cerevisiae deletion strains, locus YOR061W, strain CKA2, hits give low values 0.99 | S. cerevisiae deletion strains, locus YOR069W, strain VPS5, hits give low values 0.99 | S. cerevisiae deletion strains, locus YOR070C, strain gyp1, hits give low values 1 | S. cerevisiae deletion strains, locus YOR080W, strain dia2, hits give low values 1.02 | S. cerevisiae deletion strains, locus YOR083W, strain WHI5, hits give low values 1.01 | S. cerevisiae deletion strains, locus YOR106W, strain vam3, hits give low values 0.999 | S. cerevisiae deletion strains, locus YOR136W, strain idh2, hits give low values 0.976 | S. cerevisiae deletion strains, locus YOR144C, strain elg1, hits give low values 1 | S. cerevisiae deletion strains, locus YOR184W, strain ser1, hits give low values 1.02 | S. cerevisiae deletion strains, locus YOR231W, strain MKK1, hits give low values 0.983 | S. cerevisiae deletion strains, locus YOR265W, strain rbl2, hits give low values 1.02 | S. cerevisiae deletion strains, locus YOR270C, strain vph1, hits give low values 1.1 | S. cerevisiae deletion strains, locus YOR290C, strain snf2, hits give low values 1.02 | S. cerevisiae deletion strains, locus YOR316C, strain cot1, hits give low values 0.98 | S. cerevisiae deletion strains, locus YPL051W, strain arl3, hits give low values 1 | S. cerevisiae deletion strains, locus YPL055C, strain LGE1, hits give low values 1.01 | S. cerevisiae deletion strains, locus YPL078C, strain atp4, hits give low values 1.05 | S. cerevisiae deletion strains, locus YPL106C, strain sse1, hits give low values 0.99 | S. cerevisiae deletion strains, locus YPL240C, strain hsp82, hits give low values 1.02 | S. cerevisiae deletion strains, locus YPL256C, strain CLN2, hits give low values 0.983 | S. cerevisiae deletion strains, locus YPR119W, strain clb2, hits give low values 0.992 | S. cerevisiae deletion strains, locus YPR141C, strain kar3, hits give low values 0.978 | S. cerevisiae deletion strains, locus YPR163C, strain tif3, hits give low values 0.988 | S. cerevisiae deletion strains, locus YPR167C, strain met16, hits give low values 1 | S. cerevisiae deletion strains, strain wtn01, hits give low values 0.975 | S. cerevisiae strains, strain wild type, hits give low values 1
